Measurements reported in PubChem BioAssay (NCATS).
The source made the active and inactive calls. The call rests on the fitted dose curve; in most records, active means well fitted activation curve with a large enough effect; inconclusive means small, poorly fitted or top-dose-only effect; inactive means flat fitted curve, though single readings scatter.

test: Confirmation and Secondary Assay for Modulators of Hemoglobin Beta Chain Splicing at IVS2 654 locus (AID 910); settings: HeLa EGFP-654 splicing reporter, GFP fluorescence, 48 h; series mostly up to 46.1 µM;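 further: HeLa cells stably carrying EGFP split by mutant beta-globin IVS2-654 intron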
Excerpt: NIH Chemical Genomics Center [NCGC] NIH Molecular Libraries Screening Centers Network [MLSCN] MLSCN Grant: 1 X01 MH080684-01 PI Name: Dr. Ryszard Kole NCGC Assay Overview: Modulation of Alternative Splicing as Therapy Abnormal splicing is associated with a number of diseases, including cancer and genetic diseases such as cystic fibrosis, muscular dystrophy and beta-thalassemia. Alteration of disease associated splicing patterns provides a promising target for treatment. […] Mutations in the second intron of the b-globin gene at positions 654 or 705 are clinically relevant and cause mis-splicing which results in an out of frame gene product. […] EGFP-654 HeLa Cells as screen system. HeLa cell lines were stably transfected with a construct in which the EGFP (enhanced green fluorescent protein) cDNA was interrupted by the second intron of the beta-globin gene (IVS2-654). The ISV2 intron contains mutations which cause mis-splicing of EGFP and premature termination of EGFP which results in a nonfluorescent protein product. […] Expression of the transgene was driven by the CMV promoter. We concluded that a low molecular weight compound, which restored correct splicing of intron 2 would also generate functional EGFP protein, resulting in a fluorescent signal. Thus, the HeLa cells that express the EGFP-654 construct can be used for high throughput screening of a chemical library.
NCGC Assay Protocol Summary: Confirmatory Screening. Freshly thawed HeLa EGFP-654 cells were seeded in 5 ul of optimem media (Invitrogen) containing 2 % fetal calf serum (Hyclone) and 1x penicillin/streptomycin (Invitrogen) at a concentration of 500 cells per well in 1536-well plates. Cells were incubated overnight at 37C in 5% CO2. The next day, cells were treated with DMSO, 500 nM antisense ISV2 654 PNA control oligo, or library compound and allowed to grow at 37C in 5% CO2 for 2 days. The PNA oligo blocked the mutation site in the intron and allowed proper (wild type) splicing to occur, resulting in full length EGFP expression and also allowed for optimization of the assay parameters. Plates were read in the Acumen Explorer (TTP Labtech) using 488 nm laser excitation and 500-520 nm emission PMT filter in a 1 x 8 uM capture mode. Fluorescnet objects ranging in size from 5 to 250 uM were measured and the total peak GFP intensity for each well was used for data analysis. Keywords: Thalassemia, beta-thalassemia, beta-globin, EGFP, ISV2 654, ISV2 705, SSO, PNA, antisense, splicing, MLSMR, MLSCN, NIH Roadmap, qHTS, NCGC

Potency, inactive:
CC(=O)O[C@@]1(C(C)=O)CCC2C3C=C(C)C4=CC(=O)CCC4(C)C3CCC21C (stereo not given in full)
O=C(/C=C(\O)c1ccccc1)c1ccccc1O
O=C1OC(CO)C(O)C(O)C1O (stereo not given)
CC1=C(C(=O)O)N2C(=O)C(NC(=O)C(N)c3ccccc3)C2SC1 (stereo not given)
NCC1CCC(N)C(O[C@@H]2C(O)[C@H](O[C@H]3OC(CO)C(O)C(N)C3O)[C@@H](N)C[C@H]2N)O1 (stereo not given in full)
CCCC(NC(C)C(=O)N1C(C(=O)O)CC2CCCCC21)C(=O)OCC (stereo not given)
CC(=O)SC1CC2=CC(=O)CC[C@@]2(C)C2CC[C@@]3(C)[C@@H](CC[C@@]34CCC(=O)O4)C12 (stereo not given in full)
COc1ccc(-c2cc(=O)c3c(O)cc(O[C@H]4OC(COC5OC(C)C(O)C(O)[C@H]5O)C(O)C(O)C4O)cc3o2)cc1O (stereo not given in full)
NCCC(O)C(=O)NC1C[C@@H](N)[C@H](O[C@@H]2OC(CN)C(O)C(O)C2O)C(O)[C@H]1O[C@H]1OC(CO)C(O)C(N)C1O (stereo not given in full)
COc1cc(OC)c2c(=O)c(O)c(-c3ccc(OC)c(OC)c3)oc2c1
CC1(C)OC2CO[C@]3(COS(N)(=O)=O)OC(C)(C)OC3C2O1 (stereo not given in full)
O=C1CC(c2ccc(O)c(O)c2)Oc2cc(O)cc(O)c21 (stereo not given)
COC1CC(O[C@H]2/C(C)=C/CC3CC(C[C@]4(CCC(C)C(C5CCCCC5)O4)O3)OC(=O)[C@H]3C=C(C)/C(=N/O)C4OC/C(=C\C=C\[C@@H]2C)[C@@]43O)OC(C)C1O (stereo not given in full)
COc1ccc(C2CC(=O)c3c(O)cc(O)cc3O2)cc1O (stereo not given)
CC(=O)[C@]1(O)CCC2C3CCC4=CC(=O)CC[C@@]4(C)C3CC[C@]21C (stereo not given in full)
CNC(CC(=O)O)C(=O)O (stereo not given)
COC(=O)/C(C)=C/CC12OC(C)(C)C3CC(C=C4C(=O)c5cc6c(c(CCC(C)(C)Cl)c5OC431)OC1(C)CCC(=C(C)C)C6C1)C2=O (stereo not given)
CC(=O)OC1CC2C(C)(C)C=CC(=O)[C@@]2(C)C2CC[C@@]3(C)C(c4ccoc4)OC(=O)C4OC43[C@]12C (stereo not given in full)
CCOC(=O)c1c(C)cc(O)cc1O
OCc1ccccc1O[C@H]1OC(CO)C(O)C(O)C1O (stereo not given in full)
COc1ccc(-c2coc3cc(O)ccc3c2=O)c(OC)c1
CC(=O)OCC(=O)C1CCC2C3CC=C4CC(O)CC[C@@]4(C)C3CC[C@]12C (stereo not given in full)
[N-]=[N+]=Nc1nc2c(N)ncnc2n1C1OC(CO)C(O)C1O (stereo not given)
CS(=O)(=O)c1ccc(C(O)C(CO)NC(=O)C(Cl)Cl)cc1 (stereo not given)
CC(C)=CC1C(CO)C1(C)C (stereo not given)
CC(=O)OC1C[C@@]2(C)C(c3ccoc3)OC(=O)C3O[C@@]32[C@]2(C)C(OC(C)=O)CC3C(C)(C)C(OC(C)=O)CC(OC(C)=O)[C@@]3(C)C12 (stereo not given in full)
CC(=O)OCC(=O)[C@]1(O)C(C)CC2C3CCC4=CC(=O)C=C[C@@]4(C)[C@]3(F)C(O)C[C@@]21C (stereo not given in full)
CC1(C)OC2C(CO)OC(n3cnc4c(=O)[nH]cnc43)C2O1 (stereo not given)
COC(=O)C1OC(=O)C2O[C@@]23[C@]2(C)C(OC(C)=O)CC4C(C)(C)C(=O)CC[C@]4(C)C2CC[C@@]13C (stereo not given in full)
CCC(CCC(C)C1CCC2C3CC=C4CC(O)CC[C@@]4(C)C3CC[C@@]12C)C(C)C (stereo not given in full)
CC(=O)C1CCC2C3CC=C4CC(O)CC[C@@]4(C)C3CC[C@]12C (stereo not given in full)
C=CCCCCCCCCCCCC(O)CC(O)CO (stereo not given) (tested in a mixture with another compound)
COC1C=CO[C@@]2(C)Oc3c(C)c(O)c4c(O)c(c(C=NN5CCN(C)CC5)c(O)c4c3C2=O)NC(=O)/C(C)=C\C=CC(C)C(O)[C@@H](C)C(O)C(C)[C@H](OC(C)=O)C1C (stereo not given in full)
C=CC1=C(C)/C(=C/c2[nH]c(Cc3[nH]c(/C=C4\NC(=O)C(C)=C4C=C)c(C)c3CCC(=O)O)c(CCC(=O)O)c2C)NC1=O
CCOC(=O)C(CCc1ccccc1)NC(C)C(=O)N1CCCC1C(=O)O (stereo not given)
CC(=O)N[C@H](CS)C(=O)O
CCOc1cccc(C(=O)c2ccc(O)c(O)c2O)c1
C=CCCCCCCCCCCC/C=C/C(O)COC(C)=O (stereo not given)
CC[C@@]12CCCN3CCc4c(n(c5ccccc45)[C@](O)(C(=O)OC)C1)C32 (stereo not given in full)
COc1c(OC)c2occc2c2oc(=O)ccc12
